# Results taken from PubChem BioAssay (EPA / NIEHS).
# Records with an inconclusive call do not appear. Activity calls are given as the source filed them. Rule for the calls: active = hit-call score of the fitted dose curve at least 0.9, where 1 is the maximum; inconclusive = response in the unintended direction; inactive = score below 0.9.
# Experiment: CCTE_Harrill_HTTr_CellCount_MCF7: CCTE's Cell Proliferation Assessment for the High-Throughput Transcriptomics (HTTr) Platform, Harrill Lab (AID 2284012);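 note: count of Hoechst-stained nuclei per well by high-content imaging in MCF-7 cells; cells exposed to compound for six hours; intended direction is loss of nuclei count meaning fewer cells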
# How it was run: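 Readout: Hoechst nuclear count by high-content imaging. MCF-7, 8-point dilution series, 6 h exposure. Bidirectional fit vs DMSO baseline.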
row,SMILES,outcome
1,CC1(C)CCC(Cc2ccc(Cl)cc2)C1(O)Cn1cncn1 (centres undefined),inactive
2,COc1ccc(C=O)cc1,inactive
3,P.[In],inactive
4,[O-][Cl+2]([O-])O,inactive
5,N#CCCO,inactive
6,O=C(Cc1ccccc1)c1ccccc1,inactive
7,C[C@]12CC[C@H](O)CC1=CC[C@@H]1[C@@H]2CC[C@]2(C)C(=O)CC[C@@H]12,inactive
8,CCCCCCCCC(=O)NCc1ccc(O)c(OC)c1,inactive
9,O=c1[nH]c(=O)[nH]c(=O)[nH]1,inactive
10,COc1ccc(C(O)(c2cncnc2)C2CC2)cc1 (centres undefined),inactive
11,Oc1c(I)cc(I)cc1I,inactive
12,CC(Br)C(=O)O (centres undefined),inactive
13,Nc1ccc(N=Nc2ccc(-c3ccc(N=Nc4c(S(=O)(=O)O)cc5cc(S(=O)(=O)O)c(N=Nc6ccccc6)c(O)c5c4N)cc3)cc2)c(N)c1,inactive
14,CCOP(=S)(OCC)Oc1ccc(S(C)=O)cc1 (centres undefined),inactive
15,O=C(O)C(F)(F)C(F)(F)C(F)(F)C(F)(F)C(F)(F)C(F)(F)F,inactive
16,O=S(=O)(c1ccc(Cl)cc1)c1ccc(Cl)cc1,inactive
17,C[C@H]1CCCC(=O)CCC/C=C/c2cc(O)cc(O)c2C(=O)O1,inactive

row,SMILES,outcome
1,ClC(Cl)=C(Cl)C(Cl)=C(Cl)Cl,inactive
2,CC1(C)Cc2cccc(O)c2O1,inactive
3,CC(C)c1cccc(C(C)C)c1O,inactive
4,C[C@H]1O[C@@H](O[C@H]2[C@@H](O)C[C@H](O[C@H]3[C@@H](O)C[C@H](O[C@H]4CC[C@@]5(C)[C@H](CC[C@@H]6[C@@H]5CC[C@]5(C)[C@@H](C7=CC(=O)OC7)CC[C@]65O)C4)O[C@@H]3C)O[C@@H]2C)C[C@H](O)[C@@H]1O,inactive
5,CC(C)C1CCC(Cc2ccc(Cl)cc2)C1(O)Cn1cncn1 (centres undefined),inactive
6,Nc1ccc(-c2ccc(N)c(Cl)c2)cc1Cl,inactive
7,C=CC#N,inactive
8,Oc1cccc2cccnc12,inactive
9,Clc1ccc(COC(Cn2ccnc2)c2ccc(Cl)cc2Cl)cc1 (centres undefined),inactive
10,Oc1ccc(-c2ccccc2)cc1,inactive
11,Cc1ccc(N)cc1Cl,inactive
12,ClC1=C(Cl)[C@]2(Cl)[C@H]3[C@H]([C@H]4C=C[C@H]3C4)[C@@]1(Cl)C2(Cl)Cl,inactive
13,COc1cc2c(cc1OC)[C@@]13CCN4CC5=CCO[C@H]6CC(=O)N2[C@H]1[C@H]6[C@H]5C[C@H]43,inactive
14,Nc1cccc2ccccc12,inactive
15,COc1ccc(C=O)cc1OC,inactive
16,CC(C)OC(=O)Nc1ccccc1,inactive
17,CCCCOCCOC(C)=O,inactive
